Entries with a potency or affinity are not part of this list.

The subject of the first assay is Staphylococcus aureus. Particulars: Concentration 20 uM; ASSAY_TEST Inhibition of Bacterial Growth; detection method Absorption (OD600); MEDIA CAMHB; plate type 384well; NBS; CORNING #3640; time 18 hr.
As usually defined, the Inhibition is the change of the read-out against control, counted positive when it falls. Take `COc1cc(C2=NCCN2)ccc1-c1cn(-c2cccc(C3=NCCN3)c2)nn1`: the Inhibition was determined as 19.96%.

For `Cc1cc(Cl)c(S(=O)(=O)N2CCCC2)cc1OCC(=O)NC1CCCCC1`, the Inhibition is 7.56%.

As for `O=C(Nc1nc(-c2ccccn2)cs1)C1CC1c1ccccc1F` (configuration not stated), the Inhibition was 16.77%.

On to `Cc1ccc(S(=O)(=O)Nc2ccc(CN3CCN(C(=O)c4cccc(C#N)c4)CC3)cc2)cc1`, for which the Inhibition came out at 8.99%.

Consider `O=C(Nc1nc(-c2ccccn2)cs1)c1cncn1-c1ccccc1`, for which the Inhibition was 8.38%.

In the case of `N#Cc1nc(-c2ccccc2F)oc1NCCc1ccccc1`, the Inhibition turned out to be 7.55%.

As to `Cc1cc(NC(=O)c2ccc(S(=O)(=O)N(Cc3ccccc3)C(C)C)cc2)no1`, the Inhibition amounted to 10.98%.

As for `c1coc(CNc2nc(N3CCCCC3)nc3ccccc23)c1`, the Inhibition was determined as 13.52%.

As for `Cc1[nH]c2cc(F)cc(F)c2c(=O)c1-c1ccc(Oc2ccc(OC(F)(F)F)cc2)cc1`, the Inhibition is on record as 11.17%.

Take `Cc1noc(C)c1COc1cccc(C(=O)N=c2[nH]cccc2C)c1`: the Inhibition is 21.93%.

`COc1ccc(-c2cncc3ccc(C(=O)NCCCn4ccnc4)nc23)cc1`: the Inhibition was 13.71%.

Take `CCN(CC)S(=O)(=O)c1ccc(Cl)c(C(=O)Nc2ccc3nc(C)sc3c2)c1`: the Inhibition was found to be 2.16%.

For the compound `FC(F)(F)c1cccc(-c2nc3c(NCc4ccncc4)nccc3[nH]2)c1`, the Inhibition is listed as 9.41%.

`CCOC(=O)c1noc(N)c1-c1ccccc1`: the Inhibition turned out to be 31.41%.

Turning to `CCc1nc2ccc(C(=O)NCc3ccc4c(c3)OCO4)cn2c1N(C)Cc1cccs1`, the Inhibition stood at 4.69%.

For `N#Cc1nc(-c2ccccc2)oc1S(=O)(=O)c1ccc(Cl)cc1`, the Inhibition worked out at 8.62%.

Turning to `Clc1cccc(CO[C@H]2CCc3ccccc3[C@@H]2n2ccnn2)c1`, the Inhibition was -0.96%.

In the case of `COc1ccc(C2(C(=O)Nc3ccc(Br)cc3)CCCC2)cc1`, the Inhibition is 18.94%.

As for `CN1CCN(S(=O)(=O)c2ccc(-c3ccc4c(Nc5ccc6nn[nH]c6c5)ccnc4c3)cc2)CC1`, the Inhibition was found to be 10.46%.

For the compound `Cc1cc(O)nc(-n2nc(C)cc2C)n1`, the Inhibition is reported as 9.17%.

Turning to `Cc1cc(C)cc(COc2ccc3c(C)c(CCC(=O)O)c(=O)oc3c2C)c1`, the Inhibition is listed as 19.34%.

Regarding `Cl.O[C@@H](c1cc(C(F)(F)F)nc2c(C(F)(F)F)cccc12)[C@H]1CCCCN1`, the Inhibition was determined as 45.36%.

Take `CC(C)(C)C(=O)N(CCCCCCN1C[C@H](O)[C@@H](O)[C@H](O)[C@H]1CO)C1CCCCCC1`: the Inhibition is recorded as -1.36%.

Take `c1ccc(-c2[nH]c3ccccc3c2C(c2ccccn2)N2CCCC2)cc1` (configuration not stated): the Inhibition came to 7%.

In the case of `O=C1Nc2ccc(Br)cc2C12NCCc1c2[nH]c2ccccc12` (configuration not stated), the Inhibition was found to be 8.87%.

Turning to `CCc1ccc(C(NCc2nc(N)nc(N(C)C)n2)C(C)C)cc1` (configuration not stated), the Inhibition is recorded as 6.21%.

For `CCN(CC)CCCN1CCN(C(=O)c2cccc(-c3noc(C(F)(F)F)n3)c2)CC1`, the Inhibition is -0.71%.

As for `COc1cc(-c2cc(-c3ccc(S(C)(=O)=O)cc3)cnc2N)ccc1O`, the Inhibition is 12.87%.

On to `CNC1C(OC2C(OC3C(O)C(O)C(NC(=N)N)C(O)C3NC(=N)N)OC(C)C2(O)C=O)OC(CO)C(O)C1O.CNC1C(OC2C(OC3C(O)C(O)C(NC(=N)N)C(O)C3NC(=N)N)OC(C)C2(O)C=O)OC(CO)C(O)C1O.O=S(=O)(O)O.O=S(=O)(O)O.O=S(=O)(O)O` (configuration not stated), for which the Inhibition was 2.48%.

As for `COc1ccc2nc(C)cc(OCC(=O)NCc3ccccc3)c2c1`, the Inhibition came out at 12.19%.

With `Cc1ccc(NC(=O)c2nc[nH]c2C(=O)Nc2nc3ccccc3[nH]2)c(C)c1`, the Inhibition is recorded as 23.22%.

As for `OCCc1ccc(Nc2nccc(-c3nnc4ccccn34)n2)cc1`, the Inhibition is 21.71%.

Turning to `CCOc1ccc(-c2nc(NC(=O)CS(=O)(=O)c3ccccc3)sc2C)cc1`, the Inhibition is 3.82%.

For the compound `c1ccc2c(c1)CN(CC1CC1)CC1(CCN(Cc3c[nH]c4cnccc34)CC1)O2`, the Inhibition is on record as 14.8%.

Turning to `Cc1ccc2nc(C)c(-c3ccn(Cc4ccccc4)n3)n2c1`, the Inhibition stood at 13.47%.

Turning to `CC1COC2(CCN(c3nc(=O)c4cc(C(F)(F)F)cc([N+](=O)[O-])c4s3)CC2)O1` (configuration not stated), the Inhibition turned out to be 16.17%.

Another assay has as its system Escherichia coli. Particulars: Concentration 20 uM; ASSAY_TEST Inhibition of Bacterial Growth; detection method Absorption (OD600); MEDIA CAMHB; plate type 384well; NBS; CORNING #3640; time 18 hr.
In the case of `COc1cc(C2=NCCN2)ccc1-c1cn(-c2cccc(C3=NCCN3)c2)nn1`, the Inhibition came to 14.41%.

Turning to `Cc1cc(Cl)c(S(=O)(=O)N2CCCC2)cc1OCC(=O)NC1CCCCC1`, the Inhibition came to 0.73%.

For `O=C(Nc1nc(-c2ccccn2)cs1)C1CC1c1ccccc1F` (configuration not stated), the Inhibition stood at 3.89%.

For `Cc1ccc(S(=O)(=O)Nc2ccc(CN3CCN(C(=O)c4cccc(C#N)c4)CC3)cc2)cc1`, the Inhibition turned out to be 3.52%.

In the case of `O=C(Nc1nc(-c2ccccn2)cs1)c1cncn1-c1ccccc1`, the Inhibition came out at 5.73%.

Turning to `N#Cc1nc(-c2ccccc2F)oc1NCCc1ccccc1`, the Inhibition stood at 2.58%.

For `Cc1cc(NC(=O)c2ccc(S(=O)(=O)N(Cc3ccccc3)C(C)C)cc2)no1`, the Inhibition is given as 6.09%.

As to `c1coc(CNc2nc(N3CCCCC3)nc3ccccc23)c1`, the Inhibition was 5.17%.

In the case of `Cc1[nH]c2cc(F)cc(F)c2c(=O)c1-c1ccc(Oc2ccc(OC(F)(F)F)cc2)cc1`, the Inhibition was -0.95%.

As for `Cc1noc(C)c1COc1cccc(C(=O)N=c2[nH]cccc2C)c1`, the Inhibition is on record as 6.93%.

Regarding `COc1ccc(-c2cncc3ccc(C(=O)NCCCn4ccnc4)nc23)cc1`, the Inhibition is 12.75%.

Consider `CCN(CC)S(=O)(=O)c1ccc(Cl)c(C(=O)Nc2ccc3nc(C)sc3c2)c1`, for which the Inhibition came to 0.28%.

For the compound `FC(F)(F)c1cccc(-c2nc3c(NCc4ccncc4)nccc3[nH]2)c1`, the Inhibition came out at 5.83%.

`CCOC(=O)c1noc(N)c1-c1ccccc1`: the Inhibition is 11.39%.

Consider `CCc1nc2ccc(C(=O)NCc3ccc4c(c3)OCO4)cn2c1N(C)Cc1cccs1`, for which the Inhibition is recorded as -1.74%.

Consider `N#Cc1nc(-c2ccccc2)oc1S(=O)(=O)c1ccc(Cl)cc1`, for which the Inhibition worked out at 6.48%.

Consider `Clc1cccc(CO[C@H]2CCc3ccccc3[C@@H]2n2ccnn2)c1`, for which the Inhibition was 7.53%.

For `COc1ccc(C2(C(=O)Nc3ccc(Br)cc3)CCCC2)cc1`, the Inhibition turned out to be 6.87%.

For `CN1CCN(S(=O)(=O)c2ccc(-c3ccc4c(Nc5ccc6nn[nH]c6c5)ccnc4c3)cc2)CC1`, the Inhibition is listed as -0.24%.

Consider `Cc1cc(O)nc(-n2nc(C)cc2C)n1`, for which the Inhibition is 6.91%.

Turning to `Cc1cc(C)cc(COc2ccc3c(C)c(CCC(=O)O)c(=O)oc3c2C)c1`, the Inhibition turned out to be 4.13%.

As for `Cl.O[C@@H](c1cc(C(F)(F)F)nc2c(C(F)(F)F)cccc12)[C@H]1CCCCN1`, the Inhibition turned out to be 15.86%.

Regarding `CC(C)(C)C(=O)N(CCCCCCN1C[C@H](O)[C@@H](O)[C@H](O)[C@H]1CO)C1CCCCCC1`, the Inhibition is 4.68%.

As to `c1ccc(-c2[nH]c3ccccc3c2C(c2ccccn2)N2CCCC2)cc1` (configuration not stated), the Inhibition is 3.92%.

For the compound `O=C1Nc2ccc(Br)cc2C12NCCc1c2[nH]c2ccccc12` (configuration not stated), the Inhibition is recorded as 4.53%.

For `CCc1ccc(C(NCc2nc(N)nc(N(C)C)n2)C(C)C)cc1` (configuration not stated), the Inhibition was 7.08%.

As to `CCN(CC)CCCN1CCN(C(=O)c2cccc(-c3noc(C(F)(F)F)n3)c2)CC1`, the Inhibition is on record as -1.62%.

With `COc1cc(-c2cc(-c3ccc(S(C)(=O)=O)cc3)cnc2N)ccc1O`, the Inhibition is listed as 6.84%.

As for `CNC1C(OC2C(OC3C(O)C(O)C(NC(=N)N)C(O)C3NC(=N)N)OC(C)C2(O)C=O)OC(CO)C(O)C1O.CNC1C(OC2C(OC3C(O)C(O)C(NC(=N)N)C(O)C3NC(=N)N)OC(C)C2(O)C=O)OC(CO)C(O)C1O.O=S(=O)(O)O.O=S(=O)(O)O.O=S(=O)(O)O` (configuration not stated), the Inhibition is given as 8.5%.

`COc1ccc2nc(C)cc(OCC(=O)NCc3ccccc3)c2c1`: the Inhibition turned out to be 7.22%.

For the compound `Cc1ccc(NC(=O)c2nc[nH]c2C(=O)Nc2nc3ccccc3[nH]2)c(C)c1`, the Inhibition was found to be 12.12%.

Consider `OCCc1ccc(Nc2nccc(-c3nnc4ccccn34)n2)cc1`, for which the Inhibition amounted to 6.52%.

Regarding `CCOc1ccc(-c2nc(NC(=O)CS(=O)(=O)c3ccccc3)sc2C)cc1`, the Inhibition was -0.36%.

As to `c1ccc2c(c1)CN(CC1CC1)CC1(CCN(Cc3c[nH]c4cnccc34)CC1)O2`, the Inhibition was 1.67%.

With `Cc1ccc2nc(C)c(-c3ccn(Cc4ccccc4)n3)n2c1`, the Inhibition worked out at 10.25%.

Consider `CC1COC2(CCN(c3nc(=O)c4cc(C(F)(F)F)cc([N+](=O)[O-])c4s3)CC2)O1` (configuration not stated), for which the Inhibition stood at 4.14%.

Source of the values: ChEMBL document CHEMBL4513149, “CO-ADD screening of MMV (CH) - MMV compounds” (2021).
